Luciferase inh: Firefly luciferase inhibition profiling of diverse chemical library using quantitative high-throughput screening. Luciferin 4-monooxygenase (Photinus pyralis), P08659. purified P. pyralis luciferase, luminescence, biochemical. Potency, µM (highest dose often 115 µM), usual class: inhibitors. 2.5% of 76,000 active. AID 1347043, 2019; further: nearly all actives have a fitted effect of over 65% in size
Target sequence (P08659 whole entry, looked up): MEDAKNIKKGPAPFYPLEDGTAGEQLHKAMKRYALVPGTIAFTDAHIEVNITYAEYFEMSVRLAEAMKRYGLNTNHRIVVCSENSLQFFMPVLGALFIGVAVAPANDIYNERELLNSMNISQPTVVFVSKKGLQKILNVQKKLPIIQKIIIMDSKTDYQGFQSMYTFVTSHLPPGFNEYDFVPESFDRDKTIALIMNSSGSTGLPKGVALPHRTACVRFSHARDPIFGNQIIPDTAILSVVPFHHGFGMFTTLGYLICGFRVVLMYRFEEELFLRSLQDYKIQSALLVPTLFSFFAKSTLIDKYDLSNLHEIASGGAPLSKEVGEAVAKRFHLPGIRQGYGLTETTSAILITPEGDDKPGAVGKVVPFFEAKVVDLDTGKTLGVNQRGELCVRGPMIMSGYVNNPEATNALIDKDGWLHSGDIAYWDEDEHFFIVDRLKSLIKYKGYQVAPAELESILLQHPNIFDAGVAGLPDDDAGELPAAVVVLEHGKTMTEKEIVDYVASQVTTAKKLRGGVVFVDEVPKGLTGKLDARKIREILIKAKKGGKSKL
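Purified 10nM P. pyralis luciferase with 10uM D-luciferin and 10uM ATP in 50mM Tris acetate pH 7.5, 10mM Mg acetate, 0.01% Tween-20, 0.05% BSA. qHTS titration; luminescence read by CCD imager.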
NIH3T3 tox: Cytotoxic Profiling in NIH 3T3 Cell Line of Diverse Libraries Using Quantitative High-Throughput Screening; NIH 3T3 viability, CellTiter-Glo ATP luminescence, 48-72 h; Potency, µM (titrated, usually from 96.7 µM), actives largely listed as inhibitors; 4.3% of 94,000 active; AID 1345082, 2018; further: nearly all actives have a fitted effect of over 55% in size
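Viability of NIH 3T3 cells after 48 or 72 hr compound treatment at 37 °C was assessed by CellTiter-Glo, with luminescence imaged following a 10 min room-temperature step.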
HEK cytotox: Cytotoxic Profiling in HEK 293 Cell Line of Diverse Libraries Using Quantitative High-Throughput Screening | Potency, µM (top dose mostly 115 µM), hits mostly inhibitors | 6.6% of 94,000 active | HEK 293 viability, ATP luminescence (CellTiter-Glo), 48-72 h; further: nearly all actives have a fitted effect of over 60% in size
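CellTiter-Glo luminescence (cellular ATP) was read after 48 or 72 hr of compound exposure at 37 degree Celsius. Cells were HEK 293 plated at 250 cells/well.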
hNpr1 antagonist: Natriuretic polypeptide receptor (hNpr1) antagonism - Primary qHTS; 1.6% of 76,000 active; HEK293 hNpr1 GloSensor cGMP, ANP-stimulated luminescence; Atrial natriuretic peptide receptor 1 (Homo sapiens), P16066; Potency, µM (series often up to 46.3 µM), most hits filed as inhibitors; calls by dose curve; further: nearly all actives have a fitted effect of over 60% in size
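HEK293 cells stably expressing human Npr1 and cGMP GloSensor pGS-40F, loaded 2 h with 2% GloSensor reagent, given compound 30 min at room temperature. Luminescence read before and 20 min after 0.1 nM hNppA.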
Hits are given with their value; . = inactive; ? = inconclusive; / = not tested or not shown; ! = not active in a repeat. The list is not random: actives were taken first. Their share in the collection is about 11%. Unless noted, the call rests on the fitted dose curve; in most records, active means well fitted curve in the direction sought with a large enough effect; inconclusive means small, poorly fitted or top-dose-only effect, or another doubt; inactive means no such curve, though single readings can be large; an effect the other way counts as inactive or inconclusive.

SMILES	Luciferase inh	NIH3T3 tox	HEK cytotox	hNpr1 antagonist
COCCN1Cc2nc(Nc3ccc(C(F)(F)F)cc3)ccc2OCC1=O	.	?	?	.
COCc1nc(C2CCCN(C(=O)c3ccc(OC)nc3OC)C2)no1 (centres undefined)	.	.	.	.
COc1ccc(C(=O)N2CCOCC3(CN(Cc4cc(C)cc(F)c4)C3)C2)cc1OC	.	?	8.91µM	.
COc1ccc(Nc2ccnc(N3CCCC3C(=O)NCc3ccccc3)n2)cc1 (centres undefined)	/	.	?	/
COC(=O)[C@@H]1Cc2c([nH]c3ccccc23)[C@H]2C[C@H](NCc3cccs3)C[C@@H](c3ccccc3)N21	.	25µM	?	.
O=C1COc2ccc(Oc3ccccc3)nc2CN1CCOc1ccccc1	.	?	100µM	?
O=C1c2cnc(-c3ccsc3)nc2OCCN1c1cccc(C(F)(F)F)c1	63µM	112µM	100µM	?
CCn1ncc(NC(=O)Cn2ncc3cc(-c4cccc(C#N)c4)ccc32)n1	.	?	25µM	?
O=C(NCC1CC1)c1csc(N2CCN(c3ccccc3F)CC2)n1	.	12.6µM	35.5µM	.
COc1ccc(C(=O)N2CCN(Cc3ccc(=O)n(C)c3)CC2)cc1F	39.8µM	.	.	.
COc1ccccc1OCC(=O)c1ccc2c(c1)N(CC(=O)N(C)Cc1ccccc1)C(=O)CO2	.	?	?	.
Cc1noc(C)c1-c1cc2c(cc(C)n2CCN(C)C)c(-c2ccc(CO)cc2)n1	.	?	79.4µM	.
Cc1cc(C)cc(C(=O)N2CCC(Cc3nc(-c4ccccc4)no3)CC2)c1	.	?	?	?
COc1cccc(NC(=O)c2cc(-c3ccc(C(F)(F)F)cc3)nc3c2cnn3C)c1	/	?	39.8µM	/
COc1cc(Cl)ccc1C(=O)N1CCC2(CC1)NC(=O)N(c1ccc(F)cc1)N2	.	?	12.6µM	.
CCCCN(C)C(=O)CN1C(=O)NC2(CCC(C)CC2)C1=O (centres undefined)	.	.	.	.
CCn1ncc(NC(=O)Cn2ncc3cc(-c4cc(F)ccc4F)ccc32)n1	.	?	.	?
O=C1CCN(S(=O)(=O)c2ccc3c(c2)CCC3)CCCC(c2nc(-c3cccnc3)no2)CCN1 (centres undefined)	.	?	35.5µM	.
CC(C)(C)C(=O)N1CCN(C(=O)c2nc3cccnc3n(CCc3ccccc3)c2=O)CC1	/	.	.	/
O=C(C1CCCN1C(=O)c1ccccc1Cl)N1CCC(N2CCOCC2=O)CC1 (centres undefined)	/	.	.	/
Cc1ccc(C(=O)N2CCc3nc(C4CC4)nc(-c4ccc(Cl)cc4)c3CC2)cc1	.	.	.	.
COc1cccc(-c2ccc(C(=O)N3CCC(N[S+](=O)([O-])c4ccccc4)CC3)cc2)c1	/	?	20µM	/
CC1=C[C@@H](CNCc2ccccn2)[C@H](C(C)C)C[C@H]1Cc1nnc(-c2ccc(N(C)C)cc2)o1	.	?	11.2µM	.
Cc1noc2c(NCc3cccnc3)cc(-c3ccc(Cl)cc3)nc12	.	?	100µM	.
COc1ccc(-c2cc(N3CCC(NC(=O)c4ccccc4Cl)C3)n[nH]2)cc1 (centres undefined)	.	?	?	.
SMILES	Luciferase inh	NIH3T3 tox	HEK cytotox	hNpr1 antagonist
Cc1ccccc1CN1CCc2nc(C(=O)Nc3ccccc3)oc2CC1	?	?	39.8µM	10µM
O=C(c1ccccc1Cl)N1CCC2(C1)C(=O)N(CCc1ccccc1)c1ccccc12 (centres undefined)	.	?	40µM!	.
O=C(c1ccccc1F)N1CCC2(CC1)CC(c1cccc(C(F)(F)F)c1)=NO2	/	?	39.8µM	/
O=C(Nc1ccc2ncnc(N3CCCCC3)c2c1)c1ccccc1Br	.	?	45µM	?
Cc1cc(C)c2c(CC(=O)N[C@@H]3CCOC[C@H]3Oc3ccccn3)coc2c1	.	?	50µM	.
FC(F)(F)c1cccc(C2=NOC3(CCN(Cc4ccccc4)CC3)C2)c1	.	?	?	.
COc1ccc2c(c1)CCN=C2C[C@H]1CN(C(=O)C2CC2)CC[C@H]1CC(=O)O	.	.	.	.
CN(C)C[C@@H]1CN(Cc2ccccn2)C[C@H]1NC(=O)c1cccc(Cl)c1	.	?	?	.
COCCNC(=O)c1ccc(-c2ccc(N3CCCCCC3)nc2)cc1	?	?	?	.
Cn1ncc2c(C(=O)N3CCOCC3)cc(-c3ccccc3C(F)(F)F)nc21	/	.	.	/
COc1cc(Cl)c(C)cc1NC(=O)CN1C(=O)C(c2ccccc2)=NC12CCCC2	.	?	?	.
C[S+](=O)([O-])N1CC2(CCN(Cc3c[nH]c4ccccc34)CC2)Cc2ccccc21	/	25µM	45µM	/
COc1cccc(CN2C(=O)OC3(CCN(Cc4ccc5c(c4)CCO5)CC3)C2(C)c2cccnc2)c1 (centres undefined)	.	?	?	.
c1ccc(CC2=NOC3(CCN(Cc4c[nH]c5ccccc45)CC3)C2)cc1	/	32µM	50µM	/
O=C(N[C@@H]1CN(Cc2cc(F)cc(F)c2)C[C@H]1CO)c1ccccc1	.	.	.	.
Cc1cccc(OCC(=O)Nc2ccc(-c3nnc4n3CCCC4)cc2)c1	.	?	.	.
C[S+](=O)([O-])CCn1ncc2cc(OCC3CCN(Cc4cccs4)CC3)ccc21	63µM	?	?	.
COc1ccc(C(=O)NC2CCCN(c3cc(-c4ccc(F)cc4)[nH]n3)C2)cc1F (centres undefined)	?	?	?	.
CC(C)c1ccc(-c2nc(C3CC(=O)N(c4ccc(F)c(Cl)c4)C3)no2)cc1 (centres undefined)	.	?	?	?
CC1Oc2ccc(NC(=O)c3ccc([N+](=O)[O-])cc3)cc2CN(Cc2ccccc2F)C1=O (centres undefined)	.	?	32µM	.
Fc1ccccc1Nc1cnc2ccc(-c3ccccc3)nn12	.	?	100µM	.
Cc1ccc(N2CCN(C(=O)c3noc(-c4ccc5c(c4)OCO5)n3)CC2)c(C)c1	.	?	?	.
Fc1ccc(-c2ccc3ncc(Nc4ccc(Cl)cn4)n3n2)cc1	.	100µM	100µM	.
Cc1ccccc1[C@H]1C[C@@H](O)[C@@H](O)[C@@H]1NS(=O)(=O)c1ccc(C(F)(F)F)cc1	.	.	100µM	.
C[C@]1(CO)C2CC[C@@H](O)[C@@H](CC(=O)N3CCOCC3)[C@]2(C)CC[C@H]1OC(=O)Nc1ccccc1 (some centres undefined)	.	.	.	.
CC(C)C(=O)NC1CCCN(c2ccc3nnc(-c4ccccc4)n3n2)C1 (centres undefined)	/	.	.	/
COc1cccc(-c2ccc(CN3CCCC(NC(=O)C4CCCC4)C3)cc2)c1 (centres undefined)	/	35µM	20µM	/
